# Data reported in PubChem BioAssay (Tox21).
# Unmarked numbers belong to inactive results. Results filed as inconclusive are left out. Entries that show only a call come without a potency. Activity calls are given as the source filed them. Unless noted, calls follow the shape of the dose curve; as a rule, active = well fitted curve in the direction sought with a large enough effect in the repeat runs; inconclusive = weak or mixed curves; inactive = no such curve, though single readings can be large; an effect the other way counts as inactive or inconclusive.
# Tests used:
# [1] = qHTS assay to identify small molecule antagonists of the estrogen related receptor (ERR) signaling pathway from Tox21 library - cell viability counter screen (AID 1224834); also: nearly all actives have a fitted effect of over 30% in size
# In short: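 ERR cells, 2,000/well; 6 h settle at 37 C/5% CO2; pin-tool compound transfer in DMSO; 17.5 h at 37 C; CellTiter-Fluor, 30 min; fluorescence intensity.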
# [2] = target: Luciferin 4-monooxygenase (Photinus pyralis) (UniProt P08659); experiment: qHTS assay to identify small molecule inhibitors of firefly luciferase (AID 1224835); also: nearly all actives have a fitted effect of over 25% in size
# Sequence of Luciferin 4-monooxygenase (Photinus pyralis) (P08659 whole entry, looked up): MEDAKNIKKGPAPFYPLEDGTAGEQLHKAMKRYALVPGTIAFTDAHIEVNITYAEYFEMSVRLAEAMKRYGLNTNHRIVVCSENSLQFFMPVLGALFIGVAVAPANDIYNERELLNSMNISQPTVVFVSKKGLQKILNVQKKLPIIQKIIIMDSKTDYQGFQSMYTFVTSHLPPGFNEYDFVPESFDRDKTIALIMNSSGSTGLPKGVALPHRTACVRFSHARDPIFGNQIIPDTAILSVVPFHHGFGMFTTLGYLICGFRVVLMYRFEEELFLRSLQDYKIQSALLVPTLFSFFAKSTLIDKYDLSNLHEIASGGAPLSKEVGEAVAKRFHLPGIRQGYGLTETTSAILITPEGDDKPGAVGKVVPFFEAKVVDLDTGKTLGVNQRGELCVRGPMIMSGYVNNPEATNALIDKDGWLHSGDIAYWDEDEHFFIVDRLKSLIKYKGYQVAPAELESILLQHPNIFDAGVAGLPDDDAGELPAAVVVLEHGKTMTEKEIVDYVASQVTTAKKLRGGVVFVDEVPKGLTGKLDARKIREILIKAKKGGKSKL
# In short: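 Quantitative HTS format; KM concentrations of both substrates. Purified P. pyralis FLuc activity quantified from luminescence images.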
# [3] = qHTS assay to identify small molecule antagonists of the constitutive androstane receptor (CAR) signaling pathway - cell viability counter screen (AID 1224837); also: nearly all actives have a fitted effect of over 45% in size
# In short: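 Viability was measured with CellTiter-Fluor in a HepG2 line carrying stably transfected hCAR and a CYP2B6-2.2kb construct. Cells were exposed for 23 hr at 37 C to 15 compound concentrations with 50 nM CITCO as agonist.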
# [4] = target: Nuclear receptor subfamily 1 group I member 3 (Homo sapiens) (UniProt Q14994); experiment: qHTS assay to identify small molecule antagonists of the constitutive androstane receptor (CAR) signaling pathway (AID 1224838);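 also: HepG2 cells stably expressing hCAR with CYP2B6 luciferase reporter stimulated by CITCO; nearly all actives have a fitted effect of over 40% in size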; also: potency is read from the fitted curve at half-maximal effect
# Sequence of Nuclear receptor subfamily 1 group I member 3 (Homo sapiens) (Q14994 whole entry, looked up): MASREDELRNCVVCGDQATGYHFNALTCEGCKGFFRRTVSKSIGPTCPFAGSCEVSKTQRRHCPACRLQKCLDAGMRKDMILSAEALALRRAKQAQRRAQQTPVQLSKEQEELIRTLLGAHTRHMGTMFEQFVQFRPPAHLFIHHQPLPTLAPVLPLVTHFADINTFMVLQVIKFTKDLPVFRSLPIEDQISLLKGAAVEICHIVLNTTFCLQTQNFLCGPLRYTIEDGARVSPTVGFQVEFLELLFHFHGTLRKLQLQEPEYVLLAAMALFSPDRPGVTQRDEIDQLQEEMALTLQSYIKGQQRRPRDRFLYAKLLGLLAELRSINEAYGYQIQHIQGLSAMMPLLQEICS
# In short: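 Antagonist mode used CITCO at a final 50 nM to activate CAR in human hepatoma HepG2 cells carrying stable hCAR and a 2.2 kb CYP2B6 promoter-luciferase construct. Compounds were tested at 15 concentrations over 24 h, with luminescence as the end point.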
# [5] = target: Nuclear receptor subfamily 1 group I member 3 (Homo sapiens) (UniProt Q14994); experiment: qHTS assay to identify small molecule agonists of the constitutive androstane receptor (CAR) signaling pathway (AID 1224839); also: nearly all actives have a fitted effect of over 15% in size
# In short: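 Compounds tested at 15 concentrations on HepG2 cells stably harbouring hCAR and CYP2B6-2.2kb reporter constructs, co-treated with PK11195 (0.75 uM final), 24 h at 37 C; luminescent reporter signal quantified.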
# [6] = qHTS assay to identify small molecule agonists of the hypoxia (HIF-1) signaling pathway - cell viability counter screen (AID 1224844; calls by dose curve; also: nearly all actives have a fitted effect of over 50% in size)
# In short: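 Cytotoxicity was measured in parallel with the HRE-driven beta-lactamase readout: after 17 hrs of compound exposure at 37C, HRE-bla ME-180 cells received CellTiter-Glo and luminescence was recorded 30 min later.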
# [7] = qHTS assay to identify small molecule agonists of H2AX (AID 1224845; active = well fitted activation curve with a large enough effect in the signal ratio in the repeat runs, not every such curve was filed as active; the % refers to the signal ratio)
# In short: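 Wild-type CHO-K1 cells plated overnight, then exposed 3 hr at 37C to compounds at 15 concentrations (0.76% DMSO). Lysed, then HTRF anti-pH2AX(S139)-cryptate/anti-H2AX-d2 detection after 24 hr at room temperature; emissions 665 and 620 nm.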
# [8] = qHTS assay to identify small molecule agonists of the hypoxia (HIF-1) signaling pathway (AID 1224846; active = well fitted activation curve with a large enough effect in the signal ratio in the repeat runs, not every such curve was filed as active; the % refers to the signal ratio)
# In short: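 Compounds from the Tox21 10K library, dissolved in DMSO, are tested for induction of a hypoxia response element–controlled beta-lactamase reporter in ME-180 cells. Exposure lasts 17 hrs at 37C after a 5 hr settling period, followed by CCF4-AM FRET substrate.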
# [9] = qHTS RealTime-Glo MT Cell Viability Assay in HepG2 cells - 24 hour (AID 1224867); also: nearly all actives have a fitted effect of over 50% in size
# In short: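 Cell number in HepG2 cultures estimated from NanoLuc luminescence generated by metabolic reduction of a prosubstrate by living cells. The homogeneous, nonlytic format allowed repeated reads at 0, 8, 16, 24, 32 and 40 h of compound exposure.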
# [10] = qHTS RealTime-Glo MT Cell Viability Assay in HEK293 cells - 32 hour (AID 1224868); also: nearly all actives have a fitted effect of over 50% in size; also: potency is read from the fitted curve at half-maximal effect
# In short: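 Homogeneous bioluminescent viability format in HEK293 cells (600 cells/well). Following 5 h at 37 C/5% CO2, 23 nL compound was pintooled; the signal was measured repeatedly during 40 h incubation.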
# [11] = qHTS assay to identify small molecule antagonists of the estrogen related receptor signaling pathway with the pleiotropic PPARgamma coactivator (PGC) from Tox21 10K library - cell viability counter screen (AID 1224840; active = well fitted cell-killing curve with a large enough effect in the repeat runs, not every such curve was filed as active; also: nearly all actives have a fitted effect of over 40% in size)
# In short: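 Multiplexed viability counter screen in the PGC/ERR cell line: cells treated with DMSO-dissolved compounds for 17.5 hours at 37 C, then viability measured as CellTiter-Fluor fluorescence.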
# [12] = target: Thyrotropin receptor (Homo sapiens) (UniProt P16473); experiment: qHTS assay to identify small molecule agonists of the thyroid stimulating hormone receptor (TSHR) signaling pathway (AID 1224843; calls by dose curve; also: nearly all actives have a fitted effect of over 45% in size)
# Sequence of Thyrotropin receptor (Homo sapiens) (P16473 whole entry, looked up): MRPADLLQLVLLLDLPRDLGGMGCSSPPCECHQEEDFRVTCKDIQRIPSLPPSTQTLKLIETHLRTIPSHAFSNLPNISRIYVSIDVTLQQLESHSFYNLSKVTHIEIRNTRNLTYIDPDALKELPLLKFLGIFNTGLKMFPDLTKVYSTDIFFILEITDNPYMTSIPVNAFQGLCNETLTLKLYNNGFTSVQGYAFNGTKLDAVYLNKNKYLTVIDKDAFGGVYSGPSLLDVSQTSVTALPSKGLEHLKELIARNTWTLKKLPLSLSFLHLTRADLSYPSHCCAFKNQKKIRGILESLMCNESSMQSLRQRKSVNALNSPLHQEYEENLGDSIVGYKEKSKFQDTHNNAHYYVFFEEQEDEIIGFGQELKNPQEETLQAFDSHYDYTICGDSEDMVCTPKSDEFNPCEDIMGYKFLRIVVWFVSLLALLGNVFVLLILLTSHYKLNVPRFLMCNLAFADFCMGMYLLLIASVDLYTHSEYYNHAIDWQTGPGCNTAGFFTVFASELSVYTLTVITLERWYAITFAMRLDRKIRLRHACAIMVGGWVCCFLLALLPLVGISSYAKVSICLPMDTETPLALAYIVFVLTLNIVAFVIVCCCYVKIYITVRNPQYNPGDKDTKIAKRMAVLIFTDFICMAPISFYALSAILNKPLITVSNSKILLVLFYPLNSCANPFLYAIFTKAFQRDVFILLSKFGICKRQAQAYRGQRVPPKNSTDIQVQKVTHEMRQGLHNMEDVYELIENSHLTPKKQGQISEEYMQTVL
# In short: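 Compounds are titrated over 15 concentrations, in triplicate, onto TSHR-HEK293 cells seeded at 800/well. Plates sit 30 min at room temperature before cAMP-d2 and anti-cAMP cryptate are added; signal is read after a further hour.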
# [13] = qHTS assay to identify small molecule agonists of H2AX - cell viability counter screen (AID 1224847; calls by dose curve; also: top concentration of the series differs between compounds; nearly all actives have a fitted effect of over 30% in size)
# In short: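 Compounds tested at 15 concentrations were incubated 3 hr at 37C with wild-type CHO-K1 cells; cellular ATP-based luminescence (CellTiter-Glo) indicated viability.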
# [14] = A CellTox Green Cytotoxicity Assay to monitor cytotoxicity in HEK293 cells - 0 hour (AID 1224869); also: nearly all actives have a fitted effect of over 50% in size
# In short: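 Cells (HEK293, 600/well) and dye reagent are dispensed together. After 5 h at 37 C, 23 nL compound is pinned in. Plates stay at 37 C for 40 h with fluorescence read at 0h, 8h, 16h, 24h, 32h and 40h.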
# [15] = qHTS assay to identify small molecule agonists of the estrogen related receptor signaling pathway with the pleiotropic PPARgamma coactivator (PGC) from Tox21 10K library (AID 1224842); also: nearly all actives have a fitted effect of over 15% in size
# In short: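 PGC/ERR reporter cells (NTP line) were seeded 2,000 per well, rested 6 h at 37 C/5% CO2, then pin-dosed with compounds in DMSO for 18 h at 37 C; luciferase read by One-Glo luminescence after 30 min at room temperature.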
# [16] = qHTS assay to identify small molecule antagonists of the estrogen related receptor (ERR) signaling pathway from Tox21 library (AID 1224848); also: nearly all actives have a fitted effect of over 50% in size; also: potency is read from the fitted curve at half-maximal effect
# In short: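 First, 2,000 ERR cells per well were plated and held 6 h at 37 C/5% CO2. Next, compounds in DMSO were pinned in and left 18 h at 37 C. Finally, ONE-Glo was added and luminescence read after 30 min at room temperature.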
# [17] = qHTS assay to identify small molecule agonists of the estrogen related receptor (ERR) signaling pathway from Tox21 library (AID 1224849; calls by dose curve; also: nearly all actives have a fitted effect of over 15% in size); conditions: ERR reporter cell line, ONE-Glo luciferase, 18 h; at 92.4 µM (top of the series) unless noted
# In short: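 Cells carrying the ERR reporter were plated and allowed to settle for 6 h, exposed to library compounds for 18 h at 37 C, then lysed with ONE-Glo and luminescence measured.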
# [18] = qHTS assay to identify small molecule agonists of the constitutive androstane receptor (CAR) signaling pathway - cell viability counter screen (AID 1224836); also: nearly all actives have a fitted effect of over 45% in size
# In short: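 23 h treatment, 37 C, 5% CO2. Cell line: HepG2 stably expressing hCAR with a CYP2B6-2.2kb construct. Co-treatment: PK11195, 0.75 uM final. Read-out: CellTiter-Fluor fluorescence intensity.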
# [19] = qHTS assay to identify small molecule antagonists of the estrogen related receptor signaling pathway with the pleiotropic PPARgamma coactivator (PGC) from Tox21 10K library (AID 1224841; call rule not given here; also: potency is read from the fitted curve at half-maximal effect)
# In short: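 Steps: plate 2,000 PGC/ERR cells per well; incubate 6 h at 37 C with 5% CO2; transfer compounds from DMSO stocks by pin tool; incubate 18 h at 37 C; add One-Glo; measure luminescence 30 min later.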
smiles,measurement,setting,value
CC(C)CCOC(=O)CC(C)C,Potency,[1],inactive
same,Potency,[2],inactive
same,outcome,[3],inactive
same,Potency,[4],inactive
same,Potency,[5],inactive
same,Potency,[6],inactive
same,outcome,[7],inactive
same,outcome,[8],inactive
same,outcome,[9],inactive
same,Potency,[10],inactive
C=CCOc1nc(OCC=C)nc(OCC=C)n1,Potency,[1],inactive
same,Potency,[2],inactive
same,outcome,[3],inactive
same,outcome,[11],inactive
same,outcome,[12],inactive
same,Potency,[6],inactive
same,outcome,[8],inactive
same,Potency,[13],inactive
same,outcome,[9],inactive
same,Potency,[10],inactive
same,Potency,[14],inactive
Cc1c(C)n(CCN(C)C)c2ccc(C(=O)OCCN(C)C)cc12,Potency,[1],inactive
same,Potency,[2],inactive
same,Potency,[4],29.8 µM (active)
same,Potency,[5],inactive
same,Potency,[15],inactive
same,outcome,[7],inactive
same,Potency,[13],inactive
same,Potency,[16],inactive
same,"activity change, positive = activation",[17],-20.1% [at 42.5 µM]
same,outcome,[9],inactive
same,Potency,[14],inactive
CCCCCCC(=O)OCC,Potency,[1],inactive
same,outcome,[18],inactive
same,outcome,[3],inactive
same,Potency,[4],inactive
same,Potency,[5],inactive
same,Potency,[19],inactive
same,Potency,[15],inactive
same,outcome,[12],inactive
same,Potency,[6],inactive
same,outcome,[7],inactive
same,outcome,[8],inactive
same,Potency,[13],inactive
same,Potency,[16],inactive
same,"activity change, positive = activation",[17],6.4%
same,outcome,[9],inactive
same,Potency,[10],inactive
same,Potency,[14],inactive
Cc1onc(-c2ccccc2)c1-c1ccc(S(N)(=O)=O)cc1,Potency,[1],inactive
same,outcome,[18],inactive
same,outcome,[3],inactive
same,Potency,[4],inactive
same,Potency,[5],inactive
same,Potency,[19],23.7 µM (active)
same,Potency,[15],inactive
same,outcome,[12],inactive
same,Potency,[6],inactive
same,outcome,[7],inactive
same,outcome,[8],inactive
same,Potency,[13],inactive
same,Potency,[16],13.3 µM (active)
same,"activity change, positive = activation",[17],-32.6% [at 42.5 µM]
same,outcome,[9],inactive
same,Potency,[14],inactive
CCn1c(=O)c2c(nc(/C=C/c3ccc(OC)c(OC)c3)n2C)n(CC)c1=O,outcome,[18],inactive
same,outcome,[3],inactive
same,Potency,[4],inactive
same,Potency,[5],inactive
same,outcome,[11],inactive
same,Potency,[19],inactive
same,Potency,[15],inactive
same,outcome,[12],inactive
same,Potency,[6],inactive
same,outcome,[7],inactive
same,outcome,[8],inactive
same,Potency,[13],inactive
same,Potency,[16],21.1 µM (active)
same,"activity change, positive = activation",[17],-35.7% [at 42.5 µM]
same,Potency,[10],1.69 µM (active)
same,Potency,[14],inactive
CCn1cc(C(=O)O)c(=O)c2cc(F)c(N3CCN(C)CC3)cc21,"viability change, negative = cytotoxic",[1],3.25% [at 19 µM]
same,"viability change, negative = cytotoxic",[18],2.39% [at 19 µM]
same,"activity change, negative = cytotoxicity",[3],2.92% [at 19 µM]
same,"viability change, negative = cytotoxic",[11],8.09% [at 19 µM]
same,activation,[12],-0.535% [at 19 µM]
same,activation (H2AX phosphorylation),[7],-0.959% [at 31.6 µM]
same,activation,[8],-0.496% [at 15.8 µM]
same,"activity change, negative = cytotoxicity",[13],-2.01% [at 31.6 µM]
same,"activity change, negative = cytotoxicity",[9],0.0471% [at 15.8 µM]
same,cytotoxicity,[14],-2.39% [at 15.8 µM]
Cc1c(F)cc2c(=O)c(C(=O)O)cn3c2c1CCC3C (configuration not stated),Potency,[2],inactive
same,outcome,[18],inactive
same,outcome,[3],inactive
same,Potency,[4],inactive
same,Potency,[5],inactive
same,Potency,[15],inactive
same,outcome,[12],inactive
same,Potency,[6],inactive
same,outcome,[7],inactive
same,outcome,[8],inactive
same,Potency,[13],inactive
same,"activity change, positive = activation",[17],-37.3% [at 42.5 µM]
same,Potency,[10],inactive
same,Potency,[14],inactive
O=C(O)C(O)[C@H](O)[C@@H](O)[C@H](O)[C@H](O)CO (some centres not stated),Potency,[1],inactive
same,outcome,[3],inactive
same,Potency,[4],inactive
same,Potency,[5],inactive
same,Potency,[15],inactive
same,outcome,[12],inactive
same,Potency,[6],inactive
same,outcome,[7],inactive
same,outcome,[8],inactive
same,Potency,[13],inactive
same,"activity change, positive = activation",[17],-30.1%
same,Potency,[14],inactive
